Measured values as given in PubChem BioAssay AID504832 (National Center for Advancing Translational Sciences (NCATS), 2011).
About 18,000 (5.8%) of roughly 310,000 compounds were called active. Roughly 22% stayed inconclusive and do not appear here. Only a selection was taken, and actives are over-represented in it overall. A number with no mark means an inactive call. Calls follow the shape of the dose curve; as a rule, active = well fitted inhibition curve with a large enough effect; inconclusive = small, poorly fitted or top-dose-only effect, or another doubt; inactive = no such curve, though single readings can be large or run the other way.
% is scaled to controls: 0 for no effect and ±100 for the full control effect; potency is read from the fitted curve at half-maximal effect.

Test: Primary qHTS for delayed death inhibitors of the malarial parasite plastid, 48 hour incubation
Settings: P. falciparum luciferase growth in erythrocytes; series mostly up to 28.7 µM; activity change, negative = inhibition: at the top concentration
Procedure, shortened: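 Growth was read as firefly luciferase luminescence after a 48 h, 37 C, 5% CO2 exposure of compounds to reporter-bearing P. falciparum cultures (0.1% parasitemia, 2% hematocrit final) in Albumax-supplemented RPMI 1640.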
In the case of `CCOc1ncccc1C(=O)OCC(=O)c1c[nH]c2ccccc12`, the Potency is reported as 13.1 µM (active).
For `COC(=O)COc1ccc(S(=O)(=O)N2CCOCC2)cc1`, the “activity change, negative = inhibition” value was 6.25%.
For `C/C(=N\NC(=O)c1nc(C)cc(C)n1)c1ccccc1`, the “activity change, negative = inhibition” value was 174%.
In the case of `C=CCC(NCc1ccco1)c1ccc(OC)cc1` (stereo not drawn), the “activity change, negative = inhibition” value is reported as -2.5%.
For `Cc1ccc(Cc2cnc(NC(=O)/C(C#N)=C/c3ccc(-c4cccc([N+](=O)[O-])c4)o3)s2)cc1`, the “activity change, negative = inhibition” value was 31.9%.
In the case of `COc1ccc(CCNC(=O)C2CCCN(S(=O)(=O)c3ccc(OC)cc3)C2)cc1` (stereo not drawn), the Potency is reported as 9.28 µM (active).
In the case of `COC(=O)C(C)Oc1ccc2c(-c3cccc([N+](=O)[O-])c3)cc(=O)oc2c1` (stereo not drawn), the “activity change, negative = inhibition” value is reported as 0.049%.
With `COc1ccccc1NC(=O)C1=C(C)Nc2nc3ccccc3n2C1c1cccs1` (stereo not drawn) the Potency was 13.1 µM (active).
With `CCCNC(=S)N1CCC(NC(=O)c2ccc(OC)cc2)CC1` the “activity change, negative = inhibition” value was 33.9%.
With `Clc1ccc(C[n+]2cc(-c3ccc(Cl)cc3)n3c2CCC3)cc1` the Potency was 0.828 µM (active).
For `CC1CCN(S(=O)(=O)c2ccc3c(c2)n(C)c(=O)n3C)CC1`, the “activity change, negative = inhibition” value was 8.41%.
In the case of `O=S(=O)(c1cccs1)N1CCN(CCOc2ccccc2)CC1`, the “activity change, negative = inhibition” value is reported as -21.8%.
With `O=C(NC(=S)NC1CCS(=O)(=O)C1)c1cccc([N+](=O)[O-])c1` (stereo not drawn) the “activity change, negative = inhibition” value was 11.5%.
In the case of `COc1ccc(NC(=O)CN2CCN(S(=O)(=O)c3ccc(F)cc3)CC2)cc1Cl`, the “activity change, negative = inhibition” value is reported as -13.7%.
In the case of `Cc1ccc(CC2CC(=O)N(c3cc(C)ccc3C)C2=O)cc1` (stereo not drawn), the “activity change, negative = inhibition” value is reported as 4.56%.
For `Cc1cc(C)n2nc(C(=O)OC(C)C(=O)c3cc(C)c(C)cc3C)nc2n1` (stereo not drawn), the “activity change, negative = inhibition” value was 11.2%.
In the case of `Cc1ccc(C)c(OCC(=O)NNC(=O)C2CCC2)c1`, the “activity change, negative = inhibition” value is reported as 11%.
In the case of `O=C(CNC(=O)c1ccccc1)Oc1ccc([N+](=O)[O-])cc1`, the “activity change, negative = inhibition” value is reported as 0.311%.
With `Nc1nnc(SCC(=O)NCC(=O)Nc2ccc(F)c(F)c2F)s1` the “activity change, negative = inhibition” value was 5.81%.
With `O=C(C[n+]1cc(Br)cc2ccccc21)c1ccc(F)cc1` the Potency was 11.7 µM (active).
In the case of `O=C1NC[C@@H](Cc2ccc(O)cc2)N(CCc2cccc(F)c2)C1=O`, the “activity change, negative = inhibition” value is reported as -26.7%.
With `CCN1CCN(c2c(Cl)cccc2NC(=O)c2ccc(Br)o2)CC1` the “activity change, negative = inhibition” value was 0%.
In the case of `COc1ccccc1CNC(=O)CSc1nc(=O)n(Cc2ccncc2)c2c1CCC2`, the Potency is reported as 11.7 µM (active).
With `Cc1cccc(N2CCN(C(C)C(=O)N3CCc4ccccc43)CC2)c1C` (stereo not drawn) the “activity change, negative = inhibition” value was -2.14%.
In the case of `O=C(CN1C(=O)S/C(=C\c2ccccc2Cl)C1=O)NC1C=CS(=O)(=O)C1` (stereo not drawn), the “activity change, negative = inhibition” value is reported as 1.18%.
For `CCC(=O)Nc1cc(C(F)(F)F)ccc1N1CCCC1`, the “activity change, negative = inhibition” value was 22.6%.
In the case of `N/C(=N\OC(=O)Cc1ccccc1[N+](=O)[O-])c1ccc(Br)cc1`, the “activity change, negative = inhibition” value is reported as -9.12%.
With `Cn1c(CCN2CCCCCC2)nc2cc(NC(=O)Nc3ccccc3)ccc21` the Potency was 3.29 µM (active).
For `COC(=O)C1=C(Nc2ccc(OC)cc2)C=C(C)C(C(=O)OC)C1c1ccc(C)cc1` (stereo not drawn), the Potency was 10.4 µM (active).
In the case of `O=C(CCNS(=O)(=O)c1ccccc1C(F)(F)F)Nc1ccncc1`, the “activity change, negative = inhibition” value is reported as -7.69%.
With `Cc1[nH]c2ccccc2c1C(=O)CN1CC(C)CC(C)C1` (stereo not drawn) the “activity change, negative = inhibition” value was -1.93%.
In the case of `COc1ccc(-n2ncc3c2CC(C)(C)CC3NC(=O)CCc2c(C)nn(C)c2C)cc1` (stereo not drawn), the “activity change, negative = inhibition” value is reported as -1.16%.
For `Cc1nc(NC(=O)c2ccc3c(c2)OCCO3)ccc1Br`, the “activity change, negative = inhibition” value was 324%.
For `COc1ccc(C(=O)NC(=S)NC2CCCCC2)cc1`, the “activity change, negative = inhibition” value was -27.2%.
With `CCCCOC(=O)Cn1c(=N)n(CCN(CC)CC)c2ccccc21` the “activity change, negative = inhibition” value was 19.6%.
In the case of `CC(C)C(=O)Nc1oc(-c2ccccc2)cc1C#N`, the Potency is reported as 1.85 µM (active).
With `O=[N+]([O-])c1cccc(/C([O-])=C(/C(=S)Nc2ccccc2F)[n+]2ccccc2)c1` the “activity change, negative = inhibition” value was 57.9%.
With `O=C(CNc1cccc(S(=O)(=O)N2CCCCC2)c1)Nc1ccccc1F` the “activity change, negative = inhibition” value was -12.3%.
In the case of `Cc1cccc(NC(=O)C2CCCN(C(=O)Nc3ccc(F)cc3)C2)c1C` (stereo not drawn), the “activity change, negative = inhibition” value is reported as 0.936%.
With `COc1cc(C(c2c(NC(=O)c3ccco3)sc(C)c2C)N2CCOCC2)cc(OC)c1OC` (stereo not drawn) the Potency was 10.4 µM (active).
With `CC(C)c1ccc(Cc2nnc(NCCCO)[nH]c2=O)cc1` the “activity change, negative = inhibition” value was -16.3%.
For `CN1CCN(c2ccc(S(=O)(=O)Nc3ccccc3)cc2[N+](=O)[O-])CC1`, the “activity change, negative = inhibition” value was 3.28%.
In the case of `CCN(CC(=O)NCc1cccs1)C(=O)c1ccc(OC)c(S(=O)(=O)N2CCOCC2)c1`, the “activity change, negative = inhibition” value is reported as 1.87%.
In the case of `O=C(CN1C(=O)CSC1=O)N1CCCC(Nc2ccc(F)cc2)C1` (stereo not drawn), the “activity change, negative = inhibition” value is reported as -15.8%.
For `Cc1ccc(NS(=O)(=O)c2ccc3c(c2)NC(=O)CO3)cc1`, the “activity change, negative = inhibition” value was 16.8%.
With `CCOc1ccc(C(=O)Nc2cc(Cl)ccc2-n2cncn2)cc1OC` the “activity change, negative = inhibition” value was 15.5%.
With `CC1CCCCN1CCCNC(=O)Cn1ncc2c([nH]c3ccccc32)c1=O` (stereo not drawn) the “activity change, negative = inhibition” value was 33.3%.
For `CC(NC(=O)CNC(=O)Cc1cccc2ccccc12)c1ccc(S(N)(=O)=O)cc1` (stereo not drawn), the “activity change, negative = inhibition” value was -6.83%.
For `CN(C)CCCn1c(SCc2ccc(Cl)cc2)nnc1-c1ccncc1`, the “activity change, negative = inhibition” value was -6.49%.
In the case of `Cc1cc(NC(=O)CSCc2ccccc2C)no1`, the “activity change, negative = inhibition” value is reported as 14.7%.
For `CC(C)(C)c1ccc(/C=C2\Oc3c(ccc(O)c3CN3CCN(CCO)CC3)C2=O)cc1`, the Potency was 10.4 µM (active).
For `COc1ccc(NC(=O)CCNC(=O)Cn2ccc3ccccc3c2=O)c(OC)c1`, the “activity change, negative = inhibition” value was 3.33%.
With `COC(=O)Cc1ccc(Oc2ncc(C(F)(F)F)cc2Cl)cc1` the “activity change, negative = inhibition” value was 33.3%.
